This is a sample that favours compounds with a hit; in the whole collection about 2.8% have one here.
WRN inhibitor: blocks human WRN helicase. Q14191. WRN helicase unwinding, fluorescent forked duplex, kinetic. Potency, µM (series often up to 114 µM), usual class: inhibitors. hit rate 0.46% among 360,000. AID 651768; further: nearly all actives have a fitted effect of over 55% in size
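WRN at 20 nM final preincubated with compound 15 min at room temperature; reaction started with 100 nM fluorophore/quencher forked duplex oligonucleotide and 2 mM ATP final. Unwinding followed kinetically by red fluorescence (ex 525, em 598 nm).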
PI5P4Ka inh: PI5P4K alpha (human) kinase inhibition | max response, % | PI5P4Kalpha enzyme, ADP-Glo luminescence, 60 min; active compounds read low | P48426 | hit rate 1.2% among 330,000; active means max response of -50% or lower; inconclusive means between -30% and -50%; inactive means -30% or higher; further: value at the top dose of about 77 µM
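qHTS, 1536-well: enzyme/substrate mix, compound by pin tool, 5 microM ATP final; RT 60 min; ADP-Glo reagents 1 (45 min) then 2 (30 min); luminescence.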
Pol beta inh: DNA polymerase beta (human) inhibition | Pol beta primer extension/strand displacement, fluorescence kinetic | Potency, µM (top dose mostly 114 µM), usual class: inhibitors | hit rate 1.3% among 340,000
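Enzyme-only controls used 10 nM Pol beta; buffer lacking enzyme served as negative control. Compound preincubated 15 min, then 50 nM substrate added; 0 and 10 min reads at room temperature.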
POLH inh: inhibitors of human DNA polymerase eta. hit rate 1.2% among 390,000. recombinant Pol eta, fluorescent DNA replication assay. Potency, µM (series often up to 114 µM), most hits filed as inhibitors. Q9Y253. AID 588591
Target sequence (Q9Y253 whole entry, looked up): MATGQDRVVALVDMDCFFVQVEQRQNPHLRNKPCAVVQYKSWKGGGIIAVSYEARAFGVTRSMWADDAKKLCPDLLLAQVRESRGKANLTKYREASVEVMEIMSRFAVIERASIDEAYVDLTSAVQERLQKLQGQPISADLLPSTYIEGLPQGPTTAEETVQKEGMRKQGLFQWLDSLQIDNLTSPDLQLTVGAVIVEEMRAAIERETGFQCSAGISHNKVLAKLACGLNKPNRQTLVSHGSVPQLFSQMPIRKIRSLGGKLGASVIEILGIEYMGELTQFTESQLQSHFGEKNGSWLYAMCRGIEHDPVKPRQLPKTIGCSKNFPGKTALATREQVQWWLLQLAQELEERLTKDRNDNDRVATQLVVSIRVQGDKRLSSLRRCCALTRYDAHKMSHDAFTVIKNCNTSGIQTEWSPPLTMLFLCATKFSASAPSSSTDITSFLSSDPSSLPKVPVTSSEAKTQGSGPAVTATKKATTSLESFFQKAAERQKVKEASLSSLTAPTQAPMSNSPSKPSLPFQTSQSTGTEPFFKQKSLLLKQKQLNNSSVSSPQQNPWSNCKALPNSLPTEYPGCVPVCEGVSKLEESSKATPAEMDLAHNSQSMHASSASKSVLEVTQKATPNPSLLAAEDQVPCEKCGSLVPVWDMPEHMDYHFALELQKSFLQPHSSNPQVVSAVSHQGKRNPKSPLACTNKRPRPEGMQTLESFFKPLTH
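Pol eta at 10 nM preincubated with compounds 15 min at room temperature; reaction started with fluorescent substrate (50 nM final) and read kinetically at 0 and 10 min.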
POLI inh: blocks human DNA polymerase iota activity | Q9UNA4 | Potency, µM (highest dose often 115 µM), hits mostly inhibitors | hit rate 1% among 390,000 | Pol iota fluorescent replication assay, 10 min
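Pol iota at 10 nM preincubated 15 min with compounds at room temperature; reaction started with fluorescent substrate, 50 nM final. Fluorescence read kinetically at 0 and 10 min; buffer-only wells as negative control.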
POLK inh: DNA polymerase kappa (human) inhibition. purified Pol kappa, fluorescent DNA synthesis assay, 10 min. Q9UBT6. hit rate 0.53% among 400,000. Potency, µM (series often up to 107 µM), most hits filed as inhibitors
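Activity was followed as the change in fluorescence between reads at 0 and 10 min after starting the reaction with 50 nM substrate. Beforehand, 10 nM polymerase had been preincubated with compound for 15 min at room temperature.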
Large screens that a line does not name were inactive. Unless noted, the call rests on the fitted dose curve; in most records, active means well fitted curve in the direction sought with a large enough effect; inconclusive means small, poorly fitted or top-dose-only effect, or another doubt; inactive means no such curve, though single readings can be large; an effect the other way counts as inactive or inconclusive.

CC1=NN(c2ccc(N)cc2)C(=O)C1	WRN inhibitor 44.7µM, POLH inh inconclusive, POLI inh inconclusive, POLK inh inconclusive
NS(=O)(=O)c1ccc(CCNC(=O)c2ccc(Cl)s2)cc1	none
COc1ccccc1NC(=O)Cn1nnc(C(=O)NCCc2ccccc2)c1N	WRN inhibitor inconclusive, Pol beta inh inconclusive, POLI inh inconclusive
O=S(=O)(NCC1CCN(Cc2ccccc2)CC1)c1ccccc1C(F)(F)F	none
CCOC(=O)N1CCN(C(=O)C2CCN(C(=O)c3ccccc3C)CC2)CC1	WRN inhibitor 20µM, PI5P4Ka inh -78.6, POLH inh 31.6µM, POLI inh inconclusive, POLK inh inconclusive (no result: Pol beta inh)
CN1C(=O)/C(=C\c2ccccc2OCc2ccccc2)SC1=S	none
CCOc1ccc(NC(=O)c2ccc3c(c2)N(Cc2ccc(F)cc2)C(=O)CS3=O)cc1 (stereo unspecified)	none
N#CCC(=O)c1sccc1-n1cccc1	WRN inhibitor inconclusive, POLI inh inconclusive, POLK inh 79.4µM
Cn1c(O)c(/C=C2\C=Nc3ccccc32)sc1=Nc1ccc(C(=O)O)cc1	PI5P4Ka inh -66, POLH inh inconclusive, POLI inh inconclusive
O=C(Nc1ncc([N+](=O)[O-])s1)c1cccc([N+](=O)[O-])c1	none
CCOC(=O)C1=C(CC)Nc2ccccc2N=C1NC(=O)c1ccc(S(=O)(=O)N2CCOCC2)cc1	none
CCS(=O)(=O)N1Cc2ccccc2CC1C(=O)Nc1ccc(NC(C)=O)cc1 (stereo unspecified)	POLH inh inconclusive
CC(Sc1nc2sc3c(c2c(=O)n1-c1ccccc1)CCCC3)C(=O)O (stereo unspecified)	none
O=C1/C(=C\c2ccc(O)c(O)c2)Oc2c1ccc(O[C@@H]1O[C@H](CO)[C@@H](O)[C@H](O)[C@H]1O)c2O	POLI inh 22.4µM, POLK inh 31.6µM (no result: WRN inhibitor, PI5P4Ka inh, Pol beta inh, POLH inh)
N#Cc1c(-c2ccc(F)cc2)cc(-c2ccccc2)nc1SCC(=O)NCC(=O)O	Pol beta inh 45µM, POLI inh inconclusive
Cc1ccc2c(c1)C1C=CCC1C(C(=O)O)N2 (stereo unspecified)	Pol beta inh 3.5µM (no result: WRN inhibitor, PI5P4Ka inh, POLH inh, POLI inh, POLK inh)
Cc1ccc(-n2nc(C)c3c2OC(N)=C(C#N)C3c2ccoc2)cc1 (stereo unspecified)	Pol beta inh 28µM, POLI inh 20µM
CCCCCCCCCCCCCCCC[n+]1ccc(C)cc1	none (no result: WRN inhibitor, PI5P4Ka inh, Pol beta inh, POLH inh)
O=C(O)Cc1ccc(C(=O)CSc2ccccc2)s1	WRN inhibitor inconclusive, PI5P4Ka inh -59, Pol beta inh 16µM, POLH inh 20µM, POLI inh 25µM, POLK inh inconclusive
CCc1cccc(NC(=O)C(CC(C)C)NS(=O)(=O)c2ccc3c(c2)oc(=O)n3C)c1 (stereo unspecified)	none (no result: WRN inhibitor, PI5P4Ka inh)
CCc1cc2c(=O)c(-c3nc4ccccc4n3C)coc2c(CN2CCCCC2)c1O	none
COc1cc(C(=O)NS(=O)(=O)c2ccccc2C)ccc1Cc1cn(C)c2ccc(NC(=O)OC3CCCC3)cc12	Pol beta inh 56µM, POLK inh inconclusive (no result: WRN inhibitor, PI5P4Ka inh, POLH inh, POLI inh)
O=c1c(O)c(-c2ccc(O)c(O)c2)oc2c(OC3OC(CO)C(O)C(O)C3O)c(O)cc(O)c12 (stereo unspecified)	POLK inh 3.16µM (no result: WRN inhibitor, PI5P4Ka inh, Pol beta inh, POLH inh, POLI inh)
COc1ccccc1Nc1nnc(C)c(=O)[nH]1	none
COc1cc2nc(N3CCCN(C)CC3)nc(Nc3ccncc3)c2cc1OC	POLI inh 20µM (no result: WRN inhibitor, PI5P4Ka inh, Pol beta inh, POLH inh)
CCC(=O)N(CCC(c1ccc(C)cc1)c1ccco1)Cc1ccco1 (stereo unspecified)	WRN inhibitor inconclusive, Pol beta inh 25.1µM, POLH inh inconclusive, POLI inh 44.7µM, POLK inh inconclusive
CC(C)(O)C1Cc2cc(/C=C/C(=O)O)c(O)cc2O1 (stereo unspecified)	PI5P4Ka inh -66, POLI inh inconclusive
C[C@@H]1COC(=O)[C@@H](CC(=O)OC(C)(C)C)C/C=C\C[C@H](CC(=O)N(CCO)Cc2ccccc2)C(=O)N1	none (no result: Pol beta inh)
O=C1NC(=O)/C(=C/c2ccccc2OCc2ccccc2)S1	none
Cc1ccc2cccc(OCC(=O)c3cc(C)n(Cc4ccco4)c3C)c2n1	Pol beta inh 11µM (no result: WRN inhibitor, PI5P4Ka inh, POLH inh, POLI inh, POLK inh)
COC(=O)c1ccc(CC(=O)c2c(C)cc(O)cc2O)o1	WRN inhibitor inconclusive, Pol beta inh inconclusive, POLH inh inconclusive, POLI inh inconclusive, POLK inh 25µM
Cc1nnc(SCC(=O)Nc2sc3c(c2C(N)=O)CCCC3)[nH]c1=O	PI5P4Ka inh inconclusive, Pol beta inh inconclusive
COc1cc(/C=C(\C#N)C(=O)Nc2cccc(C(=O)O)c2)ccc1OCc1ccc(C)cc1	Pol beta inh inconclusive
O=C(Nc1ccc2c(c1)CCC2)C1COc2ccccc2O1 (stereo unspecified)	Pol beta inh 17.8µM, POLI inh inconclusive (no result: PI5P4Ka inh)
CC1(C)CC[C@]2(C(=O)n3ccnc3)CC[C@]3(C)[C@H](C(=O)C=C4[C@@]5(C)C=C(C#N)C(=O)C(C)(C)[C@@H]5CC[C@]43C)[C@@H]2C1	WRN inhibitor inconclusive, PI5P4Ka inh inconclusive, POLH inh 3.55µM, POLI inh 14.1µM (no result: Pol beta inh)
Cc1c(C(=O)NNC(=O)c2csc(N3CCOCC3)n2)oc2ccc(Br)cc12	PI5P4Ka inh inconclusive, POLH inh 25µM (no result: Pol beta inh, POLI inh, POLK inh)
COc1ccc(NC(=O)c2cc3c(s2)CCC3)cc1S(=O)(=O)N1CCOCC1	PI5P4Ka inh inconclusive, Pol beta inh inconclusive, POLH inh inconclusive, POLI inh 35µM, POLK inh inconclusive
O=C(NNc1nc(-c2ccc(F)cc2)cs1)c1ccccc1	PI5P4Ka inh -52.6
CCc1cccc(C)c1NC(=O)C1CCN(S(=O)(=O)c2cccc3nonc23)CC1	Pol beta inh inconclusive, POLI inh 89µM, POLK inh inconclusive (no result: WRN inhibitor, PI5P4Ka inh)
CC12CN3CC(C)(CN(C1)C3c1c[nH]c3ccccc13)C2=O (stereo unspecified)	none
CCc1cccc(NC(=O)CCS(=O)(=O)c2cc3c4c(c2)CCN4C(=O)CC3)c1	none (no result: WRN inhibitor, PI5P4Ka inh)
O=C1SC(SCc2ccccc2)=N/C1=C\c1ccco1	WRN inhibitor 50µM, Pol beta inh 35µM, POLH inh 79µM, POLI inh 11µM, POLK inh 32µM (no result: PI5P4Ka inh)
Cc1[nH]c2ccccc2c1C(=O)COC(=O)C1CC(=O)N(Cc2ccco2)C1 (stereo unspecified)	none
CC1=CC(C)(C)N2C(=O)C(=Nc3ccc(O)cc3)c3cccc1c32	WRN inhibitor inconclusive, PI5P4Ka inh inconclusive, POLH inh 20µM, POLI inh 7.9µM
CC1CCc2nc3ccc(S(=O)(=O)N4CCC(C(=O)NCc5ccccc5Cl)CC4)cc3c(C(=O)O)c2C1 (stereo unspecified)	PI5P4Ka inh inconclusive, Pol beta inh 40µM, POLH inh inconclusive, POLI inh 50µM, POLK inh inconclusive
O=C(CSCc1c(F)cccc1Cl)NCCSCc1ccco1	Pol beta inh 25.1µM
CC(=O)Nc1ccc(S(=O)(=O)NC(C)(C#N)C2CC2)cc1 (stereo unspecified)	none
CCC(c1nc2ccccc2[nH]1)n1c(-c2ccnc(Cl)c2)nc2ccccc21 (stereo unspecified)	none (no result: Pol beta inh, POLH inh, POLI inh, POLK inh)
COc1cc2c(=O)n(Cc3ccccc3)c(=O)n(CC(=O)Nc3cc(C(F)(F)F)ccc3Cl)c2cc1OC	none (no result: WRN inhibitor, PI5P4Ka inh)
CC(C)CC(C(=O)Nc1cccc(O)c1)N1C(=O)c2ccccc2C1=O (stereo unspecified)	none
O=C(Nc1cccc(N=Cc2cc(Cl)cc(Br)c2O)c1)c1ccco1	WRN inhibitor inconclusive, PI5P4Ka inh -55, POLH inh inconclusive
CNC(=O)C1CC(=O)N(CCc2ccccc2)C(=Nc2ccc(OC)cc2)S1 (stereo unspecified)	none
Cc1ccc(Nc2nc(CSc3n[nH]c(N)n3)cs2)cc1	none

Screens: PubChem, National Center for Advancing Translational Sciences (NCATS)
